# Test results: PubChem BioAssay (NCATS)
# Inconclusive results are not listed. Activity calls are given as the source filed them. Unless noted, calls come from the whole dose curve; as a rule, active = well fitted inhibition curve with a large enough effect; inconclusive = small, poorly fitted or top-dose-only effect; inactive = flat fitted curve, though single readings scatter.
# Assays:
# [1] = qHTS drug screen for cell cycle checkpoint inhibitors in PARPi-resistant BRCA-mutant ovarian cancer cell lines. (AID 1963452; calls by dose curve); settings: PEO1/OlaR viability, CellTiter-Glo luminescence, 96 h; for Z-AUC: stronger effect = lower value
# Summary of the method: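 PEO1, PEO4 and PEO1/OlaR ovarian cancer cells, 600 per well, exposed 96 h at 37C to a dilution series. Viability read by CellTiter-Glo luminescence, normalized to DMSO and empty wells; activity summarized as Z-AUC.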
# [2] = qHTS for identification of novel therapeutic agents for treatment of microphthalmiaassociated transcription factor (MiT) renal cell carcinoma (RCC) (AID 1963991; calls by dose curve); settings: CellTiter-Glo, 48 h; for z-score: stronger effect = lower value; for Potency: active = Z-AUC below -0.8 in all three lines
# Summary of the method: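 Viability of three TFE3-fusion renal carcinoma lines measured by CellTiter-Glo after 48 h treatment with each of 1912 compounds at 11 concentrations. Responses scaled between DMSO (100%) and empty wells (0%) before curve fitting.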
# [3] = qHTS profiling for inhibitors of Plasmodium falciparum proliferation (AID 504749); note: nearly all actives have a fitted effect of over 60% in size;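 for activity, negative = inhibition: 0% = DMSO vehicle and full inhibition = artemisinin control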; settings: P. falciparum in erythrocytes, SYBR Green DNA, 72 h
# Summary of the method: (§1)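 Infected RBCs, 0.3% parasitemia/2.5% Hct final; cpd 72 h, 37 C, 5% CO2; lysis buffer with saponin/triton/SYBR Green I, o/n RT dark; FI 485/535; norm. to artemisinin (0.29 uM) and DMSO.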
# 3D7 = experiment: as above; settings: P. falciparum in erythrocytes, SYBR Green DNA, 72 h; series mostly up to 28.7 µM
# Summary of the method: as §1
# [4] = measured here: PEO1 parental Z-AUC
# [5] = TFE3-RCC UOK109 viability, measured here: UOK109 Z-AUC
# [6] = TFE3-RCC viability, measured here: UOK124 Z-AUC
# [7] = TFE3-RCC viability, measured here: UOK145 Z-AUC
# [8] = at 28.7 µM (top of the series), parasite line A
# [9] = at 28.7 µM (top of the series), parasite line B
# Potency is the fitted concentration of half-maximal effect.
SMILES,Z-AUC [1],"Z-AUC [1, 4]",Z-AUC ([1]; measured here: PEO4 Z-AUC),"z-score [2, 5]","z-score [2, 6]","z-score [2, 7]","activity, negative = inhibition ([3]; at 12.8 µM (top of the series), parasite line A)","activity, negative = inhibition ([3]; at 12.8 µM (top of the series), parasite line B)",Potency (3D7),"activity, negative = inhibition [3, 8]","activity, negative = inhibition [3, 9]",Potency ([3]; parasite line A),Potency ([3]; parasite line B),Potency [1],Potency ([2]; TFE3-RCC UOK109 viability)
Nc1[nH]c(=O)ncc1F,1.66 (inactive),1.6,1.51,0.532,0.978,0.221,6.35% (inactive),1.39% (inactive),inactive,,,,,,
Cn1nnc2c(C(N)=O)ncn2c1=O,1.52 (inactive),1.36,1.39,0.106,0.527,0.42,,,inactive,6.45% (inactive),3.99% (inactive),,,,
CN(Cc1cc(Br)cc(Br)c1N)C1CCCCC1,1.09 (inactive),1.12,1.04,1.13,0.389,1.53,,,,-5.78% (inactive),-15.1% (inactive),,,,
CCOc1cc(N)c(Cl)cc1C(=O)NCC1CN(Cc2ccc(F)cc2)CCO1 (configuration not stated),1.79 (inactive),1.17,1.21,-0.211,0.779,0.352,,,,,,2510 nM (active),11200 nM (active),,
CN(CCOc1ccc(CC2SC(=O)NC2=O)cc1)c1ccccn1 (configuration not stated),0.844 (inactive),0.498,0.826,1.36,0.588,0.764,,,inactive,-1.7% (inactive),-10% (inactive),,,,
O=P(O)(O)C(O)(Cc1cccnc1)P(=O)(O)O,0.331 (inactive),0.503,0.956,0.388,0.644,0.537,,,inactive,11.1% (inactive),6.62% (inactive),,,,
CC[C@H](NC(C)C)[C@H](O)c1ccc(O)c2[nH]c(=O)ccc12,-0.979 (inactive),0.0863,0.0233,0.709,0.735,1.42,,,inactive,3.5% (inactive),5.44% (inactive),,,,
CCCc1cc(C(N)=S)ccn1,1.52 (inactive),1.53,1.99,1.43,0.537,0.979,,,inactive,2.28% (inactive),5.15% (inactive),,,,
N[C@@H](Cc1ccc(O)c(O)c1)C(=O)O,-0.0147 (inactive),0.128,0.735,0.912,0.453,0.282,,,,,,,,,
CCOCC(O)COc1ccc(NC(=O)CC[S+](C)C)cc1 (configuration not stated),0.72 (inactive),0.893,1.15,0.123,0.296,0.104,,,inactive,8.74% (inactive),4.77% (inactive),,,,
COc1ncnc(NS(=O)(=O)c2ccc(N)cc2)c1OC,1.84 (inactive),1.63,1.91,0.466,0.339,0.671,,,,-18.9% (inactive),11.3% (inactive),,,,
C[C@@H](NCCCc1cccc(C(F)(F)F)c1)c1cccc2ccccc12,0.769 (inactive),0.263,0.404,1.16,0.808,0.348,,,11200 nM (active),,,,5620 nM (active),,
CCN[C@H]1C[C@H](C)S(=O)(=O)c2sc(S(N)(=O)=O)cc21,1.11 (inactive),0.588,0.622,0.833,0.48,0.605,,,,,,,,,
COCCCOc1cc(C[C@@H](C[C@H](N)[C@@H](O)C[C@H](C(=O)NCC(C)(C)C(N)=O)C(C)C)C(C)C)ccc1OC,1.16 (inactive),1.52,1.51,1.1,0.318,1.4,,,,,,,,,
COc1c(N2CCNC(C)C2)c(F)cc2c(=O)c(C(=O)O)cn(C3CC3)c12 (configuration not stated),0.833 (inactive),0.836,0.282,0.46,0.931,0.897,,,inactive,-14.8% (inactive),-1.5% (inactive),,,,
CC(C)C[C@H](NC(=O)[C@H](CCc1ccccc1)NC(=O)CN1CCOCC1)C(=O)N[C@@H](Cc1ccccc1)C(=O)N[C@@H](CC(C)C)C(=O)[C@@]1(C)CO1,,-3.02,-2.77,-1.85,-2.71,-3.3,,,,,,,,9.8 nM (active),1480 nM (active)
CN(C)CCc1c[nH]c2ccc(CS(=O)(=O)N3CCCC3)cc12,1.7 (inactive),1.58,1.04,-0.684,-0.106,0.603,,,inactive,-2.84% (inactive),-4.67% (inactive),,,,
O=S(=O)(O)CCS,0.603 (inactive),1.56,1.53,-0.566,1.05,-0.757,,,inactive,8.7% (inactive),5.78% (inactive),,,,
CN(C)c1ccc(C(=C2C=CC(=[N+](C)C)C=C2)c2ccc(N(C)C)cc2)cc1,-1.19 (inactive),-1.68,-1.8,-1.93,-2.26,-1.8,,,282 nM (active),,,224 nM (active),282 nM (active),,1180 nM (active)
